Results on one compound are retold here after PubChem BioAssay (Tox21).

Inconclusive results are not listed. Active and inactive are the calls of the source. Calls come from the whole dose curve; as a rule, active = well fitted inhibition curve with a large enough effect in the signal ratio in the repeat runs (not every such curve was filed as active); inconclusive = weak or mixed curves; inactive = flat fitted curve, though single readings scatter; the % refers to the signal ratio.
Potency is the fitted concentration of half-maximal effect.

The nature of the assay: qHTS assay to identify small molecule antagonists of the TGF-beta/Smad signaling pathway (AID 1346924). The conditions noted are these: SBE-bla HEK293T, TGF-beta/Smad reporter, beta-lactamase ratio. An excerpt:
U.S. Tox21 Program National Center for Advancing Translational Sciences [NCATS] NIH Chemical Genomics Center [NCGC] U.S. Environmental Protection Agency [EPA] National Institutes of Environmental Health Sciences [NIEHS] National Toxicology Program [NTP] U.S. Food and Drug Administration [FDA] Tox21 Assay Overview: Transforming growth factor beta (TGF-beta) superfamily consists of a large number of structurally related dimeric proteins that act as hormones or local mediators in regulating a wide range of biological functions. This superfamily includes TGF-betas themselves, the bone morphogenetic proteins (BMPs) and the activins. These ligands induce oligomerization of serine/threonine receptor kinases and phosphorylate the cytoplasmic signaling molecules of Smad protein family. CellSensor SBE-bla HEK 293T cell line (Life Technologies, Carlsbad, CA), responsive to TGF-beta was used to screen Tox21 10K compound library for identification of agonists/antagonists of the Smad signaling pathway. […]
Tox21 Assay Protocol Summary: SBE-bla HEK 293T cells were dispensed at 4,000/well in 5 uL of assay medium into black wall/clear-bottom 1536-well plates using a Multidrop Combi (ThermoFisher Scientific, Waltham, MA) dispenser. […] Fluorescence intensity (405 nm excitation, 460 nm and 530 nm emissions) was measured using an Envision plate reader (PerkinElmer, Shelton, CT).
With `CCCCCCCCCCCC[N+](C)(C)CCOc1ccccc1`, the Potency is 50.9 µM (active).
